Reference: PubChem BioAssay (NCATS)
Records with an inconclusive call do not appear. A call without a number means that no potency is given here. The source made the active and inactive calls. Calls come from the whole dose curve; as a rule, active = well fitted inhibition curve with a large enough effect; inconclusive = small, poorly fitted or top-dose-only effect; inactive = flat fitted curve, though single readings scatter.

target: Aldehyde dehydrogenase, mitochondrial (Homo sapiens) (UniProt P05091); experiment: qHTS for Inhibitors of the Aldehyde Dehydrogenase Family (ALDH2) Primary screen (AID 2061308); conditions: ALDH2 enzyme inhibition qHTS, 1536-well; series mostly up to 56 µM; note: nearly all actives have a fitted effect of over 55% in size

Q: For `Oc1cccc2cc(Nc3ccccc3)cnc12`, which Potency is on record?
A: Its Potency is “inactive”.

Q: For `Cc1cccc(-n2cnc3cc(C(=O)N4CC(C)CC(C)C4)ccc32)c1` (configuration not stated), which Potency is on record?
A: Its Potency is “inactive”.

Q: For `Cc1ccc(C)c(OC2=NS(=O)(=O)c3ccccc32)c1`, which Potency is on record?
A: Its Potency is “inactive”.

Q: For `COc1ccnc(NC(=S)N2CCN(c3cc(C(F)(F)F)cc(C(F)(F)F)c3)CC2)c1`, which Potency is on record?
A: The Potency was “inactive”.

Q: `Cc1ccc(NS(=O)(=O)c2ccc3c(c2)NC(=O)CO3)cc1C` was tested. Which Potency did it give?
A: Its Potency is “inactive”.

Q: For `O=c1c2ccc(C(F)(F)F)cc2nc2sc(Nc3ccc4c(c3)CCC4)nn12`, which Potency is on record?
A: Its Potency is “inactive”.

Q: With `CC(C)N1CCc2c(-c3nc4ccccc4s3)csc2C1` as the compound, how does the Potency read?
A: The Potency was “inactive”.

Q: How did the Potency turn out when `Cc1ccc(S(=O)(=O)Nc2cnccc2C(=O)Nc2nc(-c3ccc(-c4ccccc4)cc3)cs2)cc1` was run?
A: Its Potency is “inactive”.

Q: With `O=C(C[C@H]1CC[C@@H](C(=O)Nc2ccc(S(=O)(=O)Nc3nccs3)cc2)C1)c1ccccc1` as the compound, how does the Potency read?
A: Its Potency is “inactive”.

Q: Which Potency does the source give for `Fc1cccc(CSc2nc3ncc(Br)cc3[nH]2)c1` here?
A: The Potency was “inactive”.

Q: Which Potency does the source give for `COc1cccc(C2=Nn3c(nnc3-c3ccc(OC)c(OC)c3)SC2)c1` here?
A: The Potency was “inactive”.

Q: With `O=C(Nc1nnc(-c2ccncc2)s1)Oc1ccc2ccccc2c1` as the compound, how does the Potency read?
A: The Potency was “inactive”.

Q: With `Cc1ccnc(NC(=S)NCCNc2cccc(C(F)(F)F)c2)c1` as the compound, how does the Potency read?
A: Its Potency is “inactive”.

Q: With `Cn1c2ccsc2c2ncn(Cc3ccc(F)cc3)c(=O)c21` as the compound, how does the Potency read?
A: Its Potency is “inactive”.

Q: `Cc1nc(N2CCOCC2)c2nc(-c3ccccc3)n(CCCN(C)C)c2n1` was tested. Which Potency did it give?
A: The Potency was “inactive”.

Q: `CCCCC(OC(=O)CNC(=O)c1ccccc1)C(=O)Nc1cc(C(F)(F)F)ccc1Cl` (configuration not stated) was tested. Which Potency did it give?
A: The Potency was “inactive”.

Q: How did the Potency turn out when `C[C@@H](N)C(=O)Nc1cccc(-c2nn3c(=O)cc(N4CCNCC4)nc3s2)c1` was run?
A: Its Potency is “inactive”.
